The target of test [1] is T1, Aspartate--tRNA(Asp/Asn) ligase (Mycobacterium tuberculosis (strain ATCC 25618 / H37Rv)) (UniProt P9WFW3). Note: in the data most compounds retested in dose-response had high values.
T1 sequence (whole entry): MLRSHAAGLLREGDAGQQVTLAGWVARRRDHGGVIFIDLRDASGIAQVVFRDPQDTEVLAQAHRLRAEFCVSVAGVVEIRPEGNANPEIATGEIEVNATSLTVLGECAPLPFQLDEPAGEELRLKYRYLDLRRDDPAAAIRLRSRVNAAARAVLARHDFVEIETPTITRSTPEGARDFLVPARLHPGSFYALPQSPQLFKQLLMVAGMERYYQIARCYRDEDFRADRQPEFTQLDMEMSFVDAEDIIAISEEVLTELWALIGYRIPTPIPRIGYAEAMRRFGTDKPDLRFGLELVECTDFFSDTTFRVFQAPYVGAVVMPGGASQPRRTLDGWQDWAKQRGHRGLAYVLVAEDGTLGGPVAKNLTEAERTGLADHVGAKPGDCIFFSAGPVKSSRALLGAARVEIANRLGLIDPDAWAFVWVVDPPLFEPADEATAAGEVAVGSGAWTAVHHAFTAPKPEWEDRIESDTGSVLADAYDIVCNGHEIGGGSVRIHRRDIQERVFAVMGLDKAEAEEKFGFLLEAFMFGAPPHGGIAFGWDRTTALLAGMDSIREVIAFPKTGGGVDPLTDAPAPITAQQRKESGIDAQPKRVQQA
The test is described as follows: Assay for Asp RNA synthetase-1 from Mycobacterium tuberculosis. The class given is functional. Particulars: 30 µM. Also on record: scale not given: direction of the effect not stated beside the values.

Test [2] deals with Shiga toxin 2 (Escherichia coli O157:H7) (UniProt P09385+P09386). The test is described as follows: E. coli 0.157:H7 Shiga Toxin SOP - stx2 screening assay. In kind it is functional. Particulars: 30 µM. Also on record: scale not given: direction of the effect not stated beside the values.

For `O=C(Cn1nc2c(cc1=O)CCCC2)N[C@@H](C(=O)O)c1ccccc1`, the Percent Effect in test [1] was -1.42%; in test [2], -35.6%.
In the case of `Cc1ncsc1C(=O)N(C)CCc1ccncc1`, the figures for the Percent Effect in test [1] and in test [2] were -1.68% and 19.9%, respectively.
Take `O=C(c1cccnc1)N1CC[C@H](OCC2CC2)[C@@H]1Cc1cccnc1`: the values for the Percent Effect in test [1] and in test [2] were 3.76% and -13.7%, respectively.
On the same counts, the results for `Cc1ccc(C2CSCCN2C(=O)C2=CCCC2)o1` (centres undefined) are 6.9% and 5.19%.
Take `CCCN1CCCn2nc(CNC(=O)CCc3scnc3C)cc2C1`: the results for the Percent Effect in test [1] and in test [2] were -0.334% and 3.64%, respectively.
On the same counts, the results for `COCc1nc(N(C)C)ncc1C(=O)Nc1ccn(C)n1` are -1.07% and -19.2%.
For `CCc1ccc(OCC(O)CN2CCC(O)CC2)cc1` (centres undefined), the Percent Effect in test [1] was found to be 3.31%; in test [2], 16.1%.
On to `Cc1cc(NC(=O)c2nc(N3CCCC3)ncc2Cl)nc(C(C)C)n1`, for which the Percent Effect is 2.49% in test [1] and -23.7% in test [2].
As to `O=C(NCCCN1CCCC1=O)Nc1ccc(Br)cc1Cl`, the Percent Effect was -2.15% in test [1] and -11% in test [2].
On the same counts, the results for `CC(C)NC(=O)COc1nc(C(C)C)no1` are -2.64% and -17.3%.
On the same counts, the results for `Cc1nn(C(C)C)c(C)c1NC(=O)c1ccncc1` are -0.479% and -15.8%.
With `CC1CN(CC(=O)Nc2nncs2)CCN1Cc1nccn1C` (centres undefined), the Percent Effect in test [1] was 4.22%; in test [2], 12.1%.
On the same counts, the results for `OC(CN1CCN(Cc2ccc(F)c(F)c2)CC1)C1CC1` (centres undefined) are -4.54% and -0.879%.
On the same counts, the results for `Cc1cc(C)c(CNC(=O)NCCOc2ccc3c(c2)CCC3)c(=O)[nH]1` are -2.17% and 15%.
On the same counts, the results for `CN(C)C(=O)COC[C@]12COC[C@H]1CN(Cc1ccoc1)C2` are -2.38% and -7.04%.
As for `FC(F)(F)COCCN1CCN(c2ccc3nncn3n2)CC1`, the Percent Effect is 0.546% in test [1] and -42.1% in test [2].
On the same counts, the results for `CC(C)(C)n1ncc2c1NC(=O)CC2c1ccsc1` (centres undefined) are 2.57% and -10.8%.
The matching figures for `CC1(C)CC(N2Cc3nc(N)ncc3C2=O)CC(C)(C)N1`: 7.13% and -32.6%.
On to `CC(=O)Nc1nc(C(=O)N2CCCC2c2ccccc2C)cs1` (centres undefined), for which the results for the Percent Effect in test [1] and in test [2] were -0.698% and 1.85%, respectively.
On the same counts, the results for `COCc1nc(C(=O)NS(=O)(=O)c2ccc(C)s2)cs1` are 0.678% and -34.1%.
With `O=C(Cc1ccc2c(c1)OCCO2)N1CCCC(n2cccn2)C1` (centres undefined), the values for the Percent Effect in test [1] and in test [2] were -1.07% and 10.8%, respectively.
As for `CNC(=O)c1cc2c(nc1N(C)C)CCN(S(=O)(=O)CC(C)C)CC2`, the Percent Effect in test [1] was -0.801%; in test [2], -2.65%.
On the same counts, the results for `COc1ccc(OCCN(C)C(=O)NC(C)c2nncn2C)cc1` (centres undefined) are -1.96% and -14.8%.
Consider `CN(C)c1ncccc1CNC(=O)N1CCCC1CN1CCCCC1` (centres undefined), for which the Percent Effect in test [1] is -2.19%; in test [2], -17.9%.
On the same counts, the results for `CCOC(C)c1nc(CN2CCNCC2)cs1` (centres undefined) are -2.26% and -12.7%.
On the same counts, the results for `Cn1cc(CC2CCN(C(=O)NCc3cn4ccsc4n3)C2)cn1` (centres undefined) are -4.64% and -8.11%.
The matching figures for `CC(C)c1nnc(CN2CCCC2Cn2cncn2)o1` (centres undefined): -1.37% and -22.4%.
Regarding `COCCN(C)Cc1ccc(OC)c(OC(F)F)c1`, the figures for the Percent Effect in test [1] and in test [2] were 2.53% and -37.4%, respectively.
Turning to `Cn1ccnc1CNC1CCCN(Cc2noc(C3CC3)n2)C1` (centres undefined), the Percent Effect is -0.413% in test [1] and -13.4% in test [2].
The matching figures for `O=C(COc1ccc2c(c1)CCC2)NS(=O)(=O)c1cncc(Br)c1`: 4.7% and 4.36%.
`COc1ccc(CN(C)CC(=O)NC2(C)CCS(=O)(=O)C2)cc1F` (centres undefined): the values for the Percent Effect in test [1] and in test [2] were 10.4% and -2.83%, respectively.
The matching figures for `Cc1ccc(CNC2CCCc3c2cnn3C)s1` (centres undefined): -2.88% and 1.56%.
The matching figures for `Cc1ccc2oc(C(=O)N3CCc4nnc(N(C)C)cc4C3)cc2n1`: 1.25% and -14.3%.
The matching figures for `Cn1cc(CN2CCc3c(nc(-c4ccccn4)[nH]c3=O)C2)cn1`: -3.63% and -0.78%.
Regarding `c1coc(-c2noc(CN3CC(n4cccn4)C3)n2)c1`, the values for the Percent Effect in test [1] and in test [2] were -3.52% and 24.7%, respectively.
On the same counts, the results for `Cc1cnc2n(c1=O)CC(C(=O)NC1CC1)CS2` (centres undefined) are -3.65% and 0.421%.
The matching figures for `COc1ccc(F)cc1C(C)NC(=O)c1nnc(C)s1` (centres undefined): 1.79% and -5.21%.
For the molecule `Cc1cccc(C2(C(=O)NCCCn3cccn3)CC2)c1`, the Percent Effect in test [1] was -9.29%; in test [2], -5.42%.
On the same counts, the results for `CNc1nc2c(s1)C(c1cccc(F)c1F)CC(=O)N2` (centres undefined) are 34.5% and 3.28%.
The matching figures for `CSc1nccn1-c1cccc(C(=O)NCC2CC2)c1`: 4.07% and 32%.
The matching figures for `COc1ccccc1OCc1cc(C(=O)N2CC(O)C2)n[nH]1`: 2.09% and 1.76%.
Regarding `CCOCC1CN(C(=O)c2cscn2)Cc2nnn(CC3CC3)c21` (centres undefined), the Percent Effect was -4.51% in test [1] and -6.48% in test [2].
The matching figures for `Cc1nn2cccnc2c1C(=O)N1CCCC(Nc2ccccc2)C1` (centres undefined): 1.98% and 8.26%.
As for `Cc1ccc2c(c1)CN(C(=O)c1ccccc1F)C(CN(C)C)CO2` (centres undefined), the Percent Effect in test [1] is 5.11%; in test [2], 3.26%.
On the same counts, the results for `Cc1ccc(CC(=O)N2CSCC2C(=O)N(C)Cc2ccco2)o1` (centres undefined) are 8.09% and 12%.
The matching figures for `O=C(NCC(O)CN1CCc2ccccc2C1)Nc1cccnc1` (centres undefined): -0.98% and -22.8%.
On the same counts, the results for `CC(C)(C)c1cnc(CN2CCCC2Cn2cccn2)o1` (centres undefined) are -3.34% and 0.322%.
In the case of `N#Cc1ccc(CNCC2CCN(CCO)CC2)cc1`, the Percent Effect is 5.92% in test [1] and -29.9% in test [2].
The matching figures for `COCCc1noc(CNC2CCCN(c3cccnn3)C2)n1` (centres undefined): -0.981% and -59%.
The matching figures for `Cc1nc(NC(=O)CN2CCc3c(nc(C(C)C)n3C)C2)sc1C`: -4.32% and 5.46%.
On the same counts, the results for `CN(C)CC1CN(Cc2coc(-c3cccs3)n2)CCO1` (centres undefined) are 2.66% and -25.6%.
Regarding `CC(C)(C)c1ncc(C(=O)NCCNC(=O)c2ccccc2)s1`, the Percent Effect is 1.94% in test [1] and 36.9% in test [2].
